This note sets out measurements from PubChem BioAssay (Tox21).

The structures appear in SMILES notation. Unmarked numbers belong to inactive results. Inconclusive results are not listed. Active and inactive are the calls of the source. Unless noted, the call rests on the fitted dose curve.

Assay [1] in a line: qHTS assay to identify small molecule agonists of the sonic hedgehog signaling (Shh) pathway (AID 1259368).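 Further: NIH/3T3-derived 3T3Gli1-Luc cells carrying a stable Gli1-driven firefly luciferase reporter; nearly all actives have a fitted effect of over 15% in size.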 The note with it: NIH/3T3 Gli1-Luc reporter, luciferase, 24 h, stronger effect = higher value; series mostly up to 92.4 µM. In a few lines:
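Steps: seed 3T3 Gli1-Luc cells, incubate 4 hr at 37 C, pin-transfer compounds in DMSO alongside a positive control, incubate 24 hr, add luciferase detection reagent, wait 30 min at room temperature, read luminescence.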

The nature of assay [2]: qHTS assay to identify small molecule antagonists of the sonic hedgehog signaling (Shh) pathway (AID 1259369). Further: nearly all actives have a fitted effect of over 45% in size. Further: potency means the concentration at half of the fitted maximal effect. The note with it: NIH/3T3 Gli1-Luc reporter, Shh antagonist, luminescence 24 h; series mostly up to 92.4 µM. In a few lines:
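Inhibition of Shh signalling is measured as reduced Gli1-response-element firefly luciferase output in an NIH/3T3-derived stable reporter clone stimulated with conditioned medium for 24hr.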

The target in assay [3] is Estrogen receptor beta (Homo sapiens) (UniProt Q92731). Briefly: qHTS assay to identify small molecule agonists of the estrogen receptor beta (ER-beta) signaling pathway (AID 1259377; active means well fitted activation curve with a large enough effect in the signal ratio in the repeat runs, not every such curve was filed as active; the % refers to the signal ratio; further: potency means the concentration at half of the fitted maximal effect). The following applies: ER-beta-UAS-bla HEK293T, beta-lactamase FRET ratio, 16 h; series mostly up to 92.4 µM. Put shortly: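 Measured by fluorescence intensity from a B/G FRET beta-lactamase substrate (2 h, room temperature) in ER-beta-UAS-bla HEK293T cells treated with DMSO-dissolved compounds for 16 hr at 37C and 5% CO2.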

For assay [4] the target is unchanged. Description: qHTS assay to identify small molecule antagonists of the estrogen receptor beta (ER-beta) signaling pathway (AID 1259378; active means well fitted inhibition curve with a large enough effect in the signal ratio in the repeat runs, not every such curve was filed as active; the % refers to the signal ratio). The following applies: ER-beta-UAS-bla HEK293T, beta-lactamase FRET ratio, 16 h; series mostly up to 92.4 µM. Put shortly: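 ER-beta-UAS-bla HEK293T (GripTite) cells in 2% charcoal-stripped FBS medium were preincubated 6 hr at 37C, dosed with compound, then stimulated with 1 nM E2 (final) for 16 hr; beta-lactamase reporter read by B/G FRET fluorescence after 2 hr substrate loading.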

A short description of assay [5]: qHTS assay to identify small molecule agonists of the androgen receptor (AR) signaling pathway in the presence of an antagonist - cell viability counter screen (AID 1259379; active means well fitted curve in the direction sought with a large enough effect in the repeat runs; an effect the other way counts as inactive or inconclusive;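 further: MDA-kb2 human breast cancer cells carrying an MMTV luciferase reporter; nearly all actives have a fitted effect of over 25% in size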). The following applies: MDA-kb2 viability, CellTiter-Fluor, 16 h; series mostly up to 92.4 µM. Put shortly: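 Fluorescence from CellTiter-Fluor, added after 15 hr and read 1 hr later, gave cell viability. Cells were MDA-kb2 exposed to compounds (15 concentrations) in the presence of 3.0uM nilutamide at 37C, 0% CO2.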

A short description of assay [6]: qHTS assay to identify small molecule agonists of the estrogen receptor beta (ER-beta) signaling pathway - cell viability counter screen (AID 1259380; active means well fitted curve in the direction sought with a large enough effect in the repeat runs; an effect the other way counts as inactive or inconclusive; further: nearly all actives have a fitted effect of over 30% in size; further: potency means the concentration at half of the fitted maximal effect). The following applies: ER-beta-bla HEK293T viability, CellTiter-Glo luminescence, 16 h; series mostly up to 92.4 µM. Put shortly: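 Same-well viability counter screen. Cells: ER-beta-UAS-bla HEK293T, plated 6 hr before compound, in 2% charcoal-stripped FBS. Compound exposure 16 hr, 37C; viability by CellTiter-Glo luminescence after 30 min at room temperature.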

Assay [7] can be described thus: qHTS assay to identify small molecule antagonists of the estrogen receptor beta (ER-beta) signaling pathway - cell viability counter screen (AID 1259382; active means well fitted curve in the direction sought with a large enough effect in the repeat runs; an effect the other way counts as inactive or inconclusive; further: nearly all actives have a fitted effect of over 55% in size). The following applies: ER-beta-UAS-bla HEK293T viability, CellTiter-Glo luminescence, 16 h; series mostly up to 92.4 µM. In a few lines: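 Following a 6 hr plating period, HEK293T cells carrying a UAS-driven beta-lactamase reporter under ER-beta control received compounds and 1nM E2 (final). After 16 hr at 37C and 2 hr substrate loading, CellTiter-Glo luminescence indicated viability.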

Assay [8] addresses Estrogen receptor (Homo sapiens) (UniProt P03372). Briefly: qHTS assay to identify small molecule agonists of the estrogen receptor alpha (ER-alpha) signaling pathway in the presence of an antagonist (AID 1259383). Further: top concentration of the series differs between compounds; nearly all actives have a fitted effect of over 15% in size. The following applies: VM7Luc4E2 cells, ERE-luciferase, +ICI-182,780, 22 h; series mostly up to 92.4 µM. Put shortly: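 Cells are hormone-deprived for 5 days (charcoal-stripped FBS, no phenol red), plated for 24hr, spiked with 10.0nM ICI-182,780, then dosed at 15 concentrations. After 22hr at 37C, ONE-Glo luminescence reports ERE-luciferase activity.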

A short description of assay [9]: qHTS assay to identify small molecule agonists or antagonists of the thyroid stimulating hormone receptor (TSHR) signaling pathway - wild type cell line counter screen (AID 1259384). The note with it: HEK293 wild type, cAMP HTRF counter-screen, stronger effect = higher value; series mostly up to 92.4 µM. Put shortly: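 Wild-type HEK293 cells were plated 18 h at 37 C/5% CO2, pin-dosed with compound plus Ro20-1724 medium, held 30 min at room temperature, then given cAMP-d2 and anti-cAMP-cryptate; fluorescence was read after 1 h. Fifteen concentrations, triplicate.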

Assay [10] has as its target Androgen receptor (Homo sapiens) (UniProt P10275). Description: qHTS assay to identify small molecule agonists of the androgen receptor (AR) signaling pathway in the presence of an antagonist (AID 1259381). Further: nearly all actives have a fitted effect of over 15% in size. The note with it: MDA-kb2 MMTV-luciferase, AR agonist + nilutamide, 16 h; series mostly up to 92.4 µM. In a few lines: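 Cells are MDA-kb2 (human breast carcinoma, MMTV-luc, AR/GR responsive). Nilutamide is present at 3.0uM final throughout; compounds are added at 15 concentrations and incubated 16hr at 37C before ONE-Glo luminescence detection.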

Chain of Estrogen receptor beta (Homo sapiens) (Q92731 whole entry, looked up): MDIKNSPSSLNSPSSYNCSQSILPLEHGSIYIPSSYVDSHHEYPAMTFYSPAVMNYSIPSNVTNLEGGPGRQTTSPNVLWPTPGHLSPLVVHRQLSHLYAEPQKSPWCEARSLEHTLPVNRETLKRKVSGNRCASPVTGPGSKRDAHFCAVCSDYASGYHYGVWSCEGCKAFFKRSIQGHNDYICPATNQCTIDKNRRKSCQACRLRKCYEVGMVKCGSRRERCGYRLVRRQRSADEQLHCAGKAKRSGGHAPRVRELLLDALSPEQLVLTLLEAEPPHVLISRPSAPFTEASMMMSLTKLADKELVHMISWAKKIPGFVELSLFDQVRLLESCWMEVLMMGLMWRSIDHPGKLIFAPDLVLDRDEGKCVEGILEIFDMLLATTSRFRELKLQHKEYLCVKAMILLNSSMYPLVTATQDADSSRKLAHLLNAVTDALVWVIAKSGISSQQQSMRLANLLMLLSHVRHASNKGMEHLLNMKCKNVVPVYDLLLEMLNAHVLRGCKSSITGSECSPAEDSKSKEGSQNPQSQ
Chain of Androgen receptor (Homo sapiens) (P10275 whole entry, looked up): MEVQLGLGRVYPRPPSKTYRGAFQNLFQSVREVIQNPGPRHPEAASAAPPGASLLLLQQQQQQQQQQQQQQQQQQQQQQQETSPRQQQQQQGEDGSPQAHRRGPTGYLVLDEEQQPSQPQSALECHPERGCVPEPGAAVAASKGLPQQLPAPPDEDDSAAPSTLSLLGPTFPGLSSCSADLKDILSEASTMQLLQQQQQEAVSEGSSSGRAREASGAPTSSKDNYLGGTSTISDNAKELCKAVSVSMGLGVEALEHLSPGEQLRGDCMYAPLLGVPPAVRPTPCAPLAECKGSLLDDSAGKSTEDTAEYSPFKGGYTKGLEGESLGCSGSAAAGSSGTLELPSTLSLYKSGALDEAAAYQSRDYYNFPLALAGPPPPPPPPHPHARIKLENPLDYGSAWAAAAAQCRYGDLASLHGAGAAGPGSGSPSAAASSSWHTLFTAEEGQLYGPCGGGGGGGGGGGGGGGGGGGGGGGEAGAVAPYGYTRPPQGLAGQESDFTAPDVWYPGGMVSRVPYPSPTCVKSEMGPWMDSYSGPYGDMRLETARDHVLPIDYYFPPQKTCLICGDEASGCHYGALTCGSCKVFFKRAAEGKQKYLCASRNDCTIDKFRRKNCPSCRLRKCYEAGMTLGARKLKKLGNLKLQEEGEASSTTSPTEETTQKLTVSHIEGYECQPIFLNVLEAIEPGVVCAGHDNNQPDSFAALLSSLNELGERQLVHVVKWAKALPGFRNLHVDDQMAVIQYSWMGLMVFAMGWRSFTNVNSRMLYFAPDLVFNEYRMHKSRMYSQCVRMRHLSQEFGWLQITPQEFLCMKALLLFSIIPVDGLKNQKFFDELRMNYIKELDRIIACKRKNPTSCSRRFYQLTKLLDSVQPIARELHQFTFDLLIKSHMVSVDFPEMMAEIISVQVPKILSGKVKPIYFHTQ
Chain of Estrogen receptor (Homo sapiens) (P03372 whole entry, looked up): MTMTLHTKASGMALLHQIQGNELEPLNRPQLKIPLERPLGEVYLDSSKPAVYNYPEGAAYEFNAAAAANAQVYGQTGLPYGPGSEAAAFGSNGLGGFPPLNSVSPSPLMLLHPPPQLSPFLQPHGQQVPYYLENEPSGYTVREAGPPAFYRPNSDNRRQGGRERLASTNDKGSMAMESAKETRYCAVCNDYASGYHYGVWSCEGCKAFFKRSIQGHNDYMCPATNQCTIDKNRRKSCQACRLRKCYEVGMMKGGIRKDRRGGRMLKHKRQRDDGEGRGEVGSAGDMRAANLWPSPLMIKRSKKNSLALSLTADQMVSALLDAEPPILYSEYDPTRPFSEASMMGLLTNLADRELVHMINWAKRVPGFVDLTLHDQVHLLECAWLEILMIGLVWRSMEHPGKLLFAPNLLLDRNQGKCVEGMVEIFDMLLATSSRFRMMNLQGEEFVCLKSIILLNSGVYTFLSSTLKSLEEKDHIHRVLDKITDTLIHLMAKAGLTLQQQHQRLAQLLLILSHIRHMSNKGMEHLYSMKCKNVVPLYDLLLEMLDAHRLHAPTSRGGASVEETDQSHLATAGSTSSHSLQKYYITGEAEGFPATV

For `CC(C)(C1CCC(O)CC1)C1CCC(O)CC1` (stereo not given), the molecule was classed as inactive in assay [1] and in [4]. Further, the Potency entry in [2], in assay [5], in [6], in assay [7] and in [8] was “inactive” throughout. Besides, in [3], the Potency is 21.7 µM (active).
Regarding `Clc1nc(Cl)nc(Nc2ccccc2Cl)n1`, the call in assay [1], in [4] and in assay [9] was inactive. Also, the Potency result in assay [2], in assay [3], in assay [5], in [6], in [7] and in assay [8] was “inactive” throughout.
As to `Cn1c(CCCC(=O)O)nc2cc(N(CCCl)CCCl)ccc21`, the molecule was classed as inactive in assay [1], in assay [4] and in assay [9]. Moreover, the Potency entry in assay [2], in assay [3], in assay [5], in assay [6], in [7] and in assay [8] was “inactive” in each case.
Regarding `OP(O)c1ccccc1`, the result in [1], in assay [4] and in assay [9] was inactive. Further, the Potency result in [2], in assay [3], in assay [5], in assay [6], in [10] and in [7] was “inactive” each time. In addition, the Potency entry in [8] was “inactive”.
As for `COc1ccc(CN2CCNCC2)c(OC)c1OC`, the molecule was classed as inactive in [1] and in [4]. The Potency result in assay [2], in assay [3], in assay [5], in assay [6], in [7] and in assay [8] was “inactive” in each case.
As to `Cc1cc(OC(=O)N(C)C)nn1C(=O)N(C)C`, the call in assay [1], in assay [4] and in assay [9] was inactive. The Potency entry in assay [2], in assay [3], in assay [5], in assay [6], in assay [7] and in assay [8] was “inactive” in each case.
Consider `NC(=O)OCCCc1ccccc1`, for which the outcome in [1] and in assay [4] was inactive. Moreover, the Potency result in assay [2], in [3], in [5], in [6], in [7] and in assay [8] was “inactive” throughout.
`C=CC(=O)OCCN(C)C`: the outcome in assay [1] and in assay [4] was inactive. Also, the Potency entry in assay [2], in assay [3], in assay [5], in assay [6] and in assay [7] was “inactive” in each case.
Take `CC(C)[N+](C)(CCC(C(N)=O)(c1ccccc1)c1ccccc1)C(C)C`: the outcome in assay [1] and in [4] was inactive. Also, the Potency result in [2], in assay [3], in assay [5], in assay [6], in [7] and in assay [8] was “inactive” in each case.
Turning to `CCNc1nc(Cl)nc(NC(C)(C)C)n1`, the molecule was called inactive in [1] and in assay [4]. Moreover, the values for the Potency in assay [2] and in [3] were 0.969 µM (active) and 27.3 µM (active), respectively. The Potency result in assay [6], in [10] and in assay [7] was “inactive” throughout.
As to `CC(C)(C)C(=O)C(Cl)Cl`, the result in [1], in assay [4] and in assay [9] was inactive. Besides, the Potency result in [2], in assay [3], in assay [5], in assay [6] and in assay [7] was “inactive” throughout.
On to `CCOC(=O)N(C)N=O`, for which the molecule was called inactive in assay [1], in [4] and in [9]. In addition, the Potency result in [2], in [3], in assay [6] and in assay [7] was “inactive” in each case.
Turning to `NCCOS(=O)(=O)O`, the molecule was classed as inactive in assay [1], in assay [4] and in assay [9]. Further, the Potency entry in assay [2], in assay [3], in assay [6], in [7] and in [8] was “inactive” throughout.
As to `CN(CCO)CCO`, the molecule was called inactive in assay [1], in assay [4] and in assay [9]. The Potency entry in assay [2], in assay [3], in [6], in assay [7] and in [8] was “inactive” in each case.
With `S=C=S`, the result in assay [1] and in [4] was inactive. Further, the Potency result in assay [2], in assay [3], in assay [5], in assay [6] and in assay [8] was “inactive” throughout.
Consider `CCCCCCC1CCOC1=O` (stereo not given), for which the molecule was classed as inactive in [1], in assay [4] and in assay [9]. The Potency entry in [2], in assay [3], in assay [5], in [6] and in assay [7] was “inactive” in each case.
Turning to `C=C1CC[C@@]2(O)[C@H]3Cc4ccc(O)c5c4[C@@]2(CCN3CC2CC2)[C@H]1O5`, the outcome in assay [1], in [4] and in assay [9] was inactive. Moreover, the Potency entry in assay [2], in assay [3], in assay [5] and in assay [7] was “inactive” each time.
Consider `CCCCCCCCBr`, for which the result in assay [1], in [4] and in [9] was inactive. The Potency entry in assay [2], in assay [3], in [6] and in assay [7] was “inactive” each time.
Consider `Cc1ccc(S(=O)(=O)N[C@@H](CCCCN)C(=O)CCl)cc1`, for which the molecule was classed as inactive in [1] and in assay [9]. The Potency entry in [2], in assay [3], in assay [5], in [6], in [10] and in assay [7] was “inactive” in each case. The Potency result in assay [8] was “inactive”.
For `O=C(Cl)/C=C/C(=O)Cl`, the outcome in assay [1] was inactive. The Potency entry in assay [2], in [3], in [5], in assay [6], in assay [10] and in assay [7] was “inactive” in each case. The Potency result in [8] is “inactive”.
Regarding `Oc1ccc2c3c1O[C@H]1[C@@H](O)C=C[C@H]4[C@@H](C2)NCC[C@@]341`, the result in assay [1] and in assay [9] was inactive. Moreover, the Potency in assay [2] is 1.99 µM (active). The Potency result in assay [3] and in [6] was “inactive” throughout.
As for `C=C1C[C@@H]2[C@H](CC[C@]3(C)C(=O)CC[C@@H]23)[C@@]2(C)C=CC(=O)C=C12`, the molecule was called inactive in [1], in assay [4] and in assay [9]. The Potency in assay [2] was 6.68 µM (active). For the same molecule, the Potency entry in assay [3], in [6] and in assay [8] was “inactive” in each case.
Consider `O=P(O)(O)CN(CP(=O)(O)O)CP(=O)(O)O`, for which the outcome in assay [1], in assay [4] and in assay [9] was inactive. For the same molecule, the Potency entry in assay [2], in [3], in [6], in assay [7] and in assay [8] was “inactive” each time.
In the case of `CN(C)CCc1c[nH]c2cccc(OP(=O)(O)O)c12`, the molecule was classed as inactive in assay [1] and in assay [4]. Also, the Potency result in assay [2], in [3], in [5], in assay [6] and in assay [8] was “inactive” each time.
Turning to `CC(C)c1ccc(O)cc1`, the call in assay [1], in assay [4] and in assay [9] was inactive. For the same molecule, the Potency entry in assay [2], in [3], in assay [5] and in assay [6] was “inactive” each time.
Turning to `O=C(O)C(F)(F)C(F)(F)C(F)(F)C(F)(F)C(F)(F)C(F)(F)F`, the molecule was classed as inactive in assay [1] and in [9]. Further, the Potency result in [2], in assay [3] and in assay [5] was “inactive” throughout. Besides, the Potency in [6] is 54.5 µM (active).
Consider `O=C(Cl)OCc1ccccc1`, for which the molecule was called inactive in [1], in assay [4] and in assay [9]. In addition, the Potency result in assay [2], in [3], in [5], in [6] and in [8] was “inactive” each time.
As for `COc1ccc2c(C(=O)c3ccc(Cl)cc3)c(C)n(CC(=O)O)c2c1`, the call in [1] was inactive. Also, the Potency result in [2], in assay [3], in [5], in assay [6] and in assay [7] was “inactive” throughout.
`CC(C)NCC(O)c1ccc([N+](=O)[O-])cc1` (stereo not given): the molecule was called inactive in assay [1]. The Potency result in assay [2], in assay [3], in assay [5], in assay [6] and in [7] was “inactive” throughout.
